# Test results published in ChEMBL document CHEMBL4513216, “Probing the Open Global Health Chemical Diversity Library for Multistage-Active Starting Points for Next-Generation Antimalarials” (ACS Infect Dis, 2020).
# About 8,600 (12%) of roughly 69,000 compounds showed an effect of 50% or more. The sample holds strong results, similar compounds and a random draw of the others, so the mix is not that of the screen.
# Test system: Plasmodium berghei
# Assay: Screen against P. berghei liver stage (PbLuc), transformed with Luciferase, at 10uM
# Format: functional, HepG2
# Conditions: tested at 10 uM
row,SMILES,INHIBITION [%]
1,Cc1ccc(C(=O)NC2CCCN(S(C)(=O)=O)C2)c(=O)[nH]1 (stereo not given),19.7
2,Cn1nnnc1SC1CCCN(c2ccccc2Cl)C1=O (stereo not given),-40
3,COCc1nc(CN2C(=O)OC[C@@H]2C(C)C)no1,27.6
4,Cc1nn(C)c(Oc2cccc(F)c2)c1NC(=O)C1CCOCC1,62.9
5,N#Cc1ccc(S(=O)(=O)NC(=O)c2ccc3c(c2)COC3)cc1,6.61
6,Cc1cc(C)n(CC2CCCN2CC(=O)N(C)Cc2ccc(C)o2)n1 (stereo not given),45.7
7,CC(C)CN1CC(C(=O)NCc2ccnc(-n3cccn3)c2)CC1=O (stereo not given),27.357
8,COCCN1CCc2cc(C(=O)NC(C)C)c(NCC(C)C)nc2CC1,74.9
9,Cc1nc(CN(C)Cc2nc(-c3sccc3C)oc2C)no1,56.3
10,O=C(O)c1c(-c2ccncc2)ncc2c1CCN(CC1CCOC1)C2 (stereo not given),34.9
11,Cc1cc(CN(C)CC2(O)CCCN(CCC3CCCCC3)C2=O)no1 (stereo not given),32.3
12,CC(C)CCN1C[C@@H]2C[C@H](C(=O)NCc3ccccc3)[C@H](C1)O2,11.6
13,CCN(C)S(=O)(=O)NC(C)c1cnc(N(C)C2CCCCC2)nc1C (stereo not given),63.1
14,CN(Cc1noc(C2CC2)n1)C1CCN(Cc2ccncc2)C1 (stereo not given),45.8
15,CC(Cn1ccnc1)NC(=O)C1(c2cccc(Cl)c2)CC1 (stereo not given),19.4
16,CCc1nc(C2CCCN2C(=O)CCn2cncn2)no1 (stereo not given),30.8
17,CCN1CC2(CC1=O)CN(C(C)=O)CCN(C(=O)NC(C)C)C2 (stereo not given),-17.2
18,O=C(NC1CC1)C1CCc2nnc(-c3cccc(C(F)(F)F)c3)n21 (stereo not given),17.6
19,CSCC[C@H](N)C(=O)N1CC(Oc2ccccc2C)C1,-13.5
20,O=C1CC(c2ccccc2F)c2c(n(C3CCCC3)[nH]c2=O)N1 (stereo not given),68.5
21,CN1CCN(C[C@@H]2OC[C@H]3CN(CCc4ccccc4)CC[C@H]32)CC1,-40
22,COCC1CCCCN1C(=O)c1cc(Cn2ccc3ccccc32)[nH]n1 (stereo not given),-14.9
23,CC(C)c1cc(CN2CCC(CC(=O)O)CC2)no1,53

row,SMILES,INHIBITION [%]
1,O=c1[nH][nH]c2cn(-c3ccccc3)c(=O)n12,63.7
2,c1cnc(N2CCC(OCCN3CCCCC3)C2)nc1 (stereo not given),40.6
3,Cc1nc(C)c(C(=O)N2CCc3nnc(C4CCCCN4C)n3CC2)s1 (stereo not given),-12.4
4,Cc1ccc(CNC(c2ccc(F)cc2)c2nccn2C)o1 (stereo not given),52.6
5,C[C@@H]1CN(S(C)(=O)=O)C[C@]12CCN(Cc1cccnc1)C2=O,-28.2
6,O=C(Cc1cccc(F)c1)NCCNCc1cccnc1,33.3
7,COc1ccc(CNCC2CNc3ccnn3C2)cn1 (stereo not given),25.1
8,O=C(CN1CCOCC1)N1CCN(C2CCc3ccc(F)cc32)CC1 (stereo not given),54.4
9,CN1CCC(Cc2cc(Nc3ccccn3)ncn2)CC1,-14.1
10,CC(CC#N)NC(=O)c1cc(Br)c2c(c1)OCCO2 (stereo not given),12.7
11,CCc1nccn1CC(=O)Nc1cccc(N2CCCC2)c1,74.55
12,Cc1cccc(CN2CCCC2c2cccc(Nc3nccs3)n2)c1 (stereo not given),72
13,O=C(Cc1ccc2c(c1)CCO2)N1CCN(c2ccccn2)CC1,-13.5
14,Cc1noc(NC(=O)c2ccc(Br)o2)n1,31.9
15,CC(C)(C)n1ncc2c1CCCC2NCc1cccc(C(N)=O)c1 (stereo not given),-8.4
16,CC1(C(=O)N2CCOCC2)CNCCO1 (stereo not given),6.9
17,O=C(O)c1c(-c2ccncc2)ncc2c1CCN(Cc1ccco1)C2,26.5
18,Cn1c(=O)n(C)c2nc(Cl)c(CC(=O)c3ccccc3)n2c1=O,-6.47
19,CCCn1c(SCC(N)=O)nnc1-c1csc2c1CCCC2,19.8
20,Cc1noc([C@H]2C[C@H]3OCC[C@H]3N(Cc3ccc4c(c3)OCO4)C2)n1,17.6
21,COCCNC(=O)[C@H]1CO[C@H]2CCN(Cc3cccs3)C[C@H]2C1,38.5
22,CN(C)CCn1c2c(ccc1=O)CCN(C(=O)c1ccoc1)CC2,-73.5
23,Cc1ccc(-c2csc3c(=O)[nH]c(N4CCCC(C(=O)O)C4)nc23)cc1 (stereo not given),32.8

row,SMILES,INHIBITION [%]
1,O=C(c1ccncc1)N1CCCC(c2cc(C(F)F)n3ncnc3n2)C1 (stereo not given),35.2
2,CC1=Nc2c(c(=O)[nH]n2C2CCCCC2)C(c2cccnc2)S1 (stereo not given),14.2
3,CCCOCCOC(=O)c1ccc2c(c1)[nH]c(=O)n2C,26.6
4,CC(C)C(=O)N1CCN(C(=O)c2cscn2)[C@H]2CS(=O)(=O)C[C@H]21,26.8
5,CCC(C)(CC(=O)OC)NCc1nc(C)no1 (stereo not given),-50.8
6,CCN(CC)C(=O)CN1CCc2nc(C3CCNCC3)nc(NC)c2C1,23.9
7,CCS(=O)(=O)NC[C@]12COC[C@H]1CN(Cc1ccncc1)C2,53.9
8,COCCn1cc2c(n1)C(CNCc1ccco1)OCC2 (stereo not given),-11.5
9,Cc1c(C(=O)N2CCSCC2)sc2nc(C(F)(F)F)ccc12,14.9
10,CC(C)CN1CCC2(CCN(Cc3ccoc3)CC2)C1=O,50.7
11,O=c1[nH]c2ncccc2n1C1CCCC1,9
12,Cc1nc(CN2CCCC2Cn2ccnc2C(C)C)nc2ccccc12 (stereo not given),30.4
13,CC1COC2(CCN(C(=O)Cc3ccncc3)CC2)C1 (stereo not given),62.9
14,CCOC(=O)CNC(=O)NCc1cc(C)n(-c2ccc(OC)cc2)c1C,21.7
15,CN(C)CCOC1CC2(CCN(c3cnccn3)CC2)c2ccccc21 (stereo not given),31.9
16,C[C@@H]1CN2C[C@H](O)CC2CN1Cc1ccc2nccnc2c1 (stereo not given in full),28.5
17,CC(C)(C)n1ncc2c1CCCC2NCc1cccc2c1OCCO2 (stereo not given),35.9
18,Cc1cc(C)n(C2CCN(Cc3c(-c4cc(C)on4)nn(C)c3Cl)C2)n1 (stereo not given),28.5
19,O=C(Nc1cccc(CN2CCOC2=O)c1)N1CCOCC1,5.14
20,Cc1cccnc1NC(=O)C1(n2cnnn2)CCCCC1,49.5
21,O=C(c1cncs1)N1CCCC1c1ccn[nH]1 (stereo not given),-28.6
22,CC(C)COc1cncc(N2CCCN(CC(F)(F)F)CC2)n1,-1.04
23,Cc1nc(CN2CCO[C@@H]3CC(COc4ccccn4)C[C@H]32)cs1 (stereo not given in full),31.5

row,SMILES,INHIBITION [%]
1,CC1Cc2ccccc2N1Cc1occc1C(=O)NCC(=O)N(C)C (stereo not given),53.9
2,COC(C)(C)CNC(=O)N1CCC(n2ccc(C(F)(F)F)n2)CC1,33.7
3,O=C(NCc1ccccn1)[C@@]12CCO[C@@H]1CCN(Cc1ccccn1)C2,51.2
4,CCCN(Cc1nc(-c2ccc(F)c(OC)c2)oc1C)CC1CCCO1 (stereo not given),-12.1
5,Cc1cc(CNC(=O)C(c2ccc(F)cc2)N(C)C)n[nH]1 (stereo not given),37.3
6,COc1cc(Cl)cc(CN2CCCC(N3CCCC3)C2)c1OC (stereo not given),77.6
7,COc1cc(CNC(C)Cn2cccn2)cc(Cl)c1OC (stereo not given),-3.7
8,Cc1ccc2c(c1)c(CNC(=O)C1CCCN(CC(N)=O)C1)nn2C (stereo not given),10.5
9,Cc1n[nH]c(C)c1CCCN(C)Cc1c[nH]nc1-c1ccc(F)cc1,40.2
10,COc1cc(Oc2ccc(C#N)cn2)ccc1CN1CCCC1,82.9
11,Cc1cc(C)n(CCNc2ncnc3c2NC(=O)CN3)n1,44.1
12,Cn1cc(Cl)cc1C(=O)N1CCCN(Cc2ccccc2)CC1,16.97
13,CCOc1ccc([C@@H]2N[C@H](c3nccs3)Cc3ccsc32)cc1OC,69.25
14,CCO[C@H]1CN(C(=O)c2ccnnc2)[C@@H]2COC[C@H]12,13.6
15,CC(C)c1nc(CN2CCN(C(=O)OC(C)(C)C)C(C)C2)no1 (stereo not given),-9.35
16,c1ccc(CCN2CCCC2c2cncc(Nc3nncs3)n2)cc1 (stereo not given),11.8
17,O=C(Nc1nncs1)NC1CCN(Cc2ccccc2)C1 (stereo not given),12.433
18,COCC(=O)N1Cc2c(-c3cccc(C)c3)nc(N)nc2C1C (stereo not given),-24.1
19,OCCNc1nccc(-c2c[nH]nc2-c2cccnc2)n1,15.9
20,Cc1oc(C)c(C(=O)N2CCN(Cc3cscn3)CC2)c1C,-63.3
21,CNC(=O)COC1COC2(CCN(Cc3ccncc3F)CC2)C1 (stereo not given),59.3
22,CN(Cc1ccc(C#N)cc1)C(=O)c1ccn(C)c(=O)c1,33.4
23,COC(=O)C(NC(=O)C1CCCC1)c1cc(F)ccc1F (stereo not given),29.4

row,SMILES,INHIBITION [%]
1,c1cnnc(N2CCCC2CNCc2nc(-c3cccs3)no2)c1 (stereo not given),31.9
2,COc1ccccc1CCN1CCCC(CN(C)Cc2cc(C)n[nH]2)C1 (stereo not given),36.8
3,Cc1sc2ncc(-c3ccnc(NC4CCN(C)CC4)n3)c(=O)n2c1C,24.8
4,CNC(=O)c1ccc(N(C)C2CCC2)nn1,-107
5,Cc1cc2ncn(C[C@]3(O)CCCN4CCCC[C@@H]43)c2cc1C,49.4
6,CNS(=O)(=O)CCn1cc(-c2cc3c(cc2OC)CCC3)nn1,37.3
7,Cn1nccc1-c1ccc2nc(C3CCNCC3)nn2c1,-3.33
8,CN(Cc1cnn(C)c1)C(=O)c1ccc(=O)n(C)n1,-19.7
9,CNC(=O)COC1COC2(CCN(Cc3cccnc3OC)CC2)C1 (stereo not given),40.5
10,Cc1nc2c(C#N)cnn2c(C)c1CCC(=O)N(C)C1CC1,28.5
11,CCc1csc(C2CCCN(C(=O)c3cc(C4CC4)[nH]n3)C2)n1 (stereo not given),27.8
12,NC(=O)C1CCN(C(=O)c2cc(S(=O)(=O)N3CCCC3)cs2)CC1,56.3
13,COc1cc(-c2nccn2CCn2cccn2)cc2c1OCO2,9.56
14,CC(C)c1cccc(NC(=O)Cn2c(=O)n(C)c(=O)c3sccc32)c1,74.7
15,Cc1ccc(Cl)c(NC(=O)c2cccc(CN3CC[C@H](O)C3)c2)c1,43.9
16,CC(C)(C)n1ncc(NCC(O)c2ccc(F)c(F)c2)c(Cl)c1=O (stereo not given),84.5
17,CC(C)N(Cc1ccccc1)C(=O)c1cc(C2CCCN2C)ccn1 (stereo not given),-18.9
18,COC[C@]1(O)CCN(C2CCN(c3ccc(F)c(F)c3)CC2)CC1(C)C,39.4
19,CCNc1cc2c(nn1)CCN(C(=O)CC1CCCC1)C2,17.4
20,CNC(=O)[C@@H]1[C@H]2CN(Cc3ccoc3)CCN2C[C@H]1c1ccccc1,9.36
21,CN1CCNC(Cc2ccc(-c3cccs3)cc2)C1=O (stereo not given),-52.6
22,O=C(c1ccc[nH]1)N1CCc2onc(COc3cccnc3)c2C1,21.8
23,CN1C(=O)[C@@H]2CC[C@H]1CN(C(=O)c1csc(Cc3ccccc3)n1)C2,35.3
